Article PMC5540273 (PLoS ONE, 2017)

The compounds below were run on ADCK4. Settings: concentration: 1 μM, replicates: in singlicate; n = 1.
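Also: KINOMEscan kinase panel screen.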

Row | SMILES | %Inh [%]
1 | CCCCc1nn2ncccc2c1-c1ccnc(NC2CC2)n1 [GW684374] | 38
2 | COC(=O)C(NC(=O)NC1CCN(c2ccnc(Nc3ccc(F)cc3)n2)C1)c1ccccc1 (stereo not shown) [GSK1379712] | 22
3 | O=c1cc(N2CCOCC2)nc2n(Cc3ccccc3F)ccn12 [GSK2297428] | 8
4 | COc1cc2ncnc(Nc3cccc(Br)c3)c2cc1OC.Cl [GI230329] | 52
5 | CS(=O)(=O)Cc1ccc(Nc2nccc(-c3c(-c4cccc(NC(=O)C5CCCCC5)c4)nn4ncccc34)n2)cc1 [GSK350559] | 0
6 | Cc1cnc(N)c(/C=C/c2cncc(C(=O)NCCc3ccc(Cl)cc3Cl)c2)c1.Cl [GSK190937] | 13
7 | CS(=O)(=O)CCNCc1nc(-c2ccc3ncnc(Nc4ccc5c(cnn5Cc5ccccc5)c4)c3c2)cs1.Cl.Cl [GW569716] | 54
8 | CC[C@@H]1CO[C@H](C(=O)Nc2ccccc2)CN1c1cc(-c2ccc3c(N)n[nH]c3c2)nc(NC)n1 [GSK2376236] | 12
9 | CC(=O)c1c(C)c2cnc(Nc3ccc(N4CCNCC4)cn3)nc2n(C2CCCC2)c1=O | 0
10 | COc1ccc(-c2coc3ccc(-c4nnc(C)o4)cc23)cc1 | 0
11 | Cc1c(Cn2c(C)c(C)n3c(=O)cc(N4CCOCC4)nc23)cccc1C(F)(F)F [GSK2328680] | 14
12 | CNc1cc(-c2ccc3c(N)n[nH]c3c2)nc(N)n1 [GSK2224810] | 13
13 | Cc1ccc(NC(=O)c2ccc(Cl)cc2)cc1-c1ccc(C(=O)Nc2ccncc2)cc1 [GSK1398467] | 0
14 | CCn1c(-c2ccccc2)nc2cnccc21 [SB-733416] | 0
15 | CN1c2ccc(-c3ccc(C(N)=O)cc3)cc2-c2[nH]ncc2S1(=O)=O | 3
16 | CS(=O)(=O)CCNCc1nc(-c2ccc3ncnc(Nc4ccc(OCc5ccccc5)c(Cl)c4)c3c2)cs1.Cl [GW582764] | 45
17 | COC(=O)c1cccc(NC(=O)NC2CCN(c3ccnc(Nc4ccc(OC)cc4)n3)C2)c1 (stereo not shown) [GSK1379746] | 52
18 | NS(=O)(=O)c1cccc(N/C=C2\C(=O)Nc3ccc(S(=O)(=O)Cc4c(Cl)cccc4Cl)cc32)c1 [GSK398099] | 18
19 | CC(=O)c1cccc(NC(=O)NC2CCN(c3ccnc(Nc4ccc(F)cc4)n3)C2)c1 (stereo not shown) [GSK1379710] | 41

Row | SMILES | %Inh [%]
20 | O=C1NC(=O)C(c2ccc(Cl)cc2)=C1Nc1cccc(Cl)c1 [SB-317651] | 0
21 | Cc1ccc(-c2nc(Nc3ccncc3)c3ccccc3n2)s1 [GSK189015] | 4
22 | Cn1cnc2c(N)ncnc21 [SKF-97623] | 17
23 | CNc1nc(-c2ccc3c(N)n[nH]c3c2)cc(N2C[C@@H](C(=O)NC3CCCCC3)OC[C@H]2C)n1 [GSK2375584] | 18
24 | O=C(Nc1n[nH]c2nc(-c3ccco3)c(Br)cc12)C1CCN(Cc2ccccc2)C1.O=C(O)[C@H](O)[C@@H](O)C(=O)O (stereo not shown) [SB-742034] | 0
25 | COc1ccc(Nc2nccc(NCCNC(=O)Nc3cc(C)ccc3C)n2)cc1 [GSK1379899] | 0
26 | CC(C)c1cc(-c2ccc3c(N)n[nH]c3c2)nc(N)n1 [GSK2250882] | 37
27 | O=C(Nc1n[nH]c2nc(-c3cccs3)c(Br)cc12)C1CCCC1 [SB-743341] | 0
28 | O=C1NC(=O)C(c2ccc(Cl)cc2)=C1Nc1ccc(O)cc1 [SB-340867] | 0
29 | COc1ccc(Nc2nccc(N3CCC(NC(=O)C(C)c4ccc(Cl)cc4)CC3)n2)cc1 (stereo not shown) [GSK1379812] | 18
30 | CC(C)c1ccc(O)cc1Nc1ccnc2ccc(C(F)(F)F)cc12 [GW482059] | 2
31 | CCn1c(-c2c(N)noc2C)nc2cnccc21 [SB-737856] | 24
32 | COc1ccc(Nc2nccc(N3CCC(NC(=O)C(C)c4ccc(Cl)cc4)C3)n2)cc1 (stereo not shown) [GSK1379735] | 17
33 | O=c1cc(N2CCOCC2)nc2n(Cc3cccc(Cl)c3Cl)c3ccccc3n12 [GSK2299009] | 36
34 | CC(=O)c1c(C)c2cnc(Nc3ccn(C)n3)nc2n(C2CCCC2)c1=O | 0
35 | Cc1nccc(-c2c(-c3ccc(F)cc3)ncn2CCCN2CCOCC2)n1.Cl [SB-282975] | 0
36 | COc1ccc(CSc2nnc(-c3ccc4c(c3)CCO4)o2)cc1 | 0
37 | Cc1ccc(NC(=O)Nc2ccc(Cl)cc2)cc1-c1ccc(C(=O)Nc2ccncc2)cc1 [GSK1398472] | 23
